Here are results for three molecules from PubChem BioAssay (EPA / NIEHS).

Each structure is given as a SMILES string. Where “and” joins values, the source holds several entries; their conditions need not be identical. Equal entries are not always repeated. Some structures have more than one record in an assay (separate samples or runs), and their calls can disagree. Calls of active or inactive are those of the source. The calls were made as follows: active = hit-call score of the fitted dose curve at least 0.9, where 1 is the maximum; inactive = score below 0.9.

Read-out in experiment [1]: Interleukin-1 alpha (IL1a), IL1A (gene 3552)
Nature of the experiment: BSK_KF3CT_IL1a: BioMAP Diversity Plus: KF3CT Assay for Interleukin-1 alpha (IL1a) Biomarker Activity (AID 2283070). To be noted: primary human keratinocytes with fibroblasts; actives raise or lower the signal. The method, boiled down:
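Chemicals were dosed onto co-cultured human keratinocytes and foreskin fibroblasts, IL-1a was quantified by ELISA at 24 h, and activity was fitted in both directions relative to DMSO controls.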

Read-out in experiment [2]: TIMP metallopeptidase inhibitor 2 (TIMP2), TIMP2 (gene 7077)
Briefly: BSK_KF3CT_TIMP2: BioMAP Diversity Plus: KF3CT Assay for TIMP metallopeptidase inhibitor 2 (TIMP2) Biomarker Activity (AID 2283071). The note with it: primary human keratinocytes with fibroblasts; actives raise or lower the signal. The method, boiled down:
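Cells: human keratinocytes co-cultured with foreskin fibroblasts. Treat with chemical, 24 h. Measure TIMP-2 by ELISA; fit curves bidirectionally vs DMSO baseline.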

Read-out in experiment [3]: C-C motif chemokine 2 (Homo sapiens) (UniProt P13500)
Nature of the experiment: BSK_KF3CT_MCP1: BioMAP Diversity Plus: KF3CT Assay for Monocyte Chemoattractant Protein 1 (MCP1/CCL2) Biomarker Activity (AID 2283073). To be noted: primary human keratinocytes with fibroblasts; actives raise or lower the signal. The method, boiled down: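 ELISA readout of MCP-1 after 24 h chemical dosing of a human skin primary co-culture of keratinocytes and foreskin fibroblasts. Activity was fitted in both directions against DMSO.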

Read-out in experiment [4]: Matrix Metallopeptidase 9 (MMP9), MMP9 (gene 4318)
Briefly: BSK_KF3CT_MMP9: BioMAP Diversity Plus: KF3CT Assay for Matrix Metallopeptidase 9 (MMP9) Biomarker Activity (AID 2283074).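 As to AC50: MMP9 protein level quantified by ELISA in the co-culture.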 The note with it: primary human keratinocytes with fibroblasts; actives raise or lower the signal. The method, boiled down: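 Human keratinocyte/foreskin fibroblast co-culture; compound added; 24 h; MMP-9 by ELISA; bidirectional fit vs DMSO baseline.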

Read-out in experiment [5]: urokinase plasminogen activator (uPA), PLAU (gene 5328)
Nature of the experiment: BSK_KF3CT_uPA: BioMAP Diversity Plus: KF3CT Assay for urokinase plasminogen activator (uPA) Biomarker Activity (AID 2283075). The note with it: primary human keratinocytes with fibroblasts; actives raise or lower the signal. The method in brief:
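ELISA readout of uPA, analyzed for signal gain or loss relative to DMSO, from a human primary keratinocyte–foreskin fibroblast co-culture measured 24 h after chemical treatment.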

Read-out in experiment [6]: CD40, CD40 (gene 958)
Nature of the experiment: BSK_LPS_CD40: BioMAP Diversity Plus: LPS Assay for CD40 Biomarker Activity (AID 2283076). The note with it: primary human HUVEC with PBMC; actives raise or lower the signal. The method in brief:
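Cells were dosed, incubated 24 h, then assayed for CD40 by ELISA. Gain or loss of signal was analysed relative to DMSO controls. The culture paired human umbilical vein endothelium with peripheral blood mononuclear cells.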

Read-out in experiment [7]: E-selectin (Homo sapiens) (UniProt P16581)
Nature of the experiment: BSK_LPS_Eselectin: BioMAP Diversity Plus: LPS Assay for Eselectin Biomarker Activity (AID 2283077). The note with it: primary human HUVEC with PBMC; actives raise or lower the signal. The method in brief: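 Primary human vascular co-culture (endothelium plus PBMC) was dosed with chemical, then E-selectin quantified by ELISA at 24 h. Endpoint values derive from bidirectional curve fitting relative to DMSO.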

Read-out in experiment [8]: Interleukin-8 (IL8), CXCL8 (gene 3576)
Briefly: BSK_LPS_IL8: BioMAP Diversity Plus: LPS Assay for Interleukin-8 (IL8) Biomarker Activity (AID 2283078). To be noted: primary human HUVEC with PBMC; actives raise or lower the signal. The method, boiled down:
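Readout is IL-8 by ELISA, taken 24 h after compounds were added to LPS-stimulated endothelial/PBMC co-cultures. Both increases and decreases relative to DMSO control were scored through bidirectional fitting.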

Experiment [9] is described as follows: BSK_LPS_SRB: Viability Assessment in the BioMAP Diversity Plus: LPS Assay (AID 2283079).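 Also: total protein by sulforhodamine B absorbance as a cytotoxicity measure; measured one day after compound addition; fitted in both directions against DMSO so loss or gain of signal counts.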 The note with it: primary human HUVEC with PBMC. The method in brief:
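Readout is SRB absorbance at 560 nm (0.1% stain, TCA-fixed parallel cultures) as a total-protein cytotoxicity measure. Cells: primary human umbilical vein endothelium plus peripheral blood mononuclear cells, 24 h after chemical exposure; DMSO served as baseline.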

Read-out in experiment [10]: Interleukin-1 alpha (IL1a), IL1A (gene 3552)
Briefly: BSK_LPS_IL1a: BioMAP Diversity Plus: LPS Assay for Interleukin-1 alpha (IL1a) Biomarker Activity (AID 2283080). The note with it: primary human HUVEC with PBMC; actives raise or lower the signal. The method, boiled down:
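ELISA read-out of IL-1 alpha from a human primary vascular co-culture (endothelium plus PBMC) under LPS, sampled 24 hours post-dosing. Activity was fitted in both directions relative to DMSO controls.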

Read-out in experiment [11]: Monocyte Chemoattractant Protein-1 (MCP1), CCL2 (gene 6347)
Briefly: BSK_LPS_MCP1: BioMAP Diversity Plus: LPS Assay for Monocyte Chemoattractant Protein-1 (MCP1) Biomarker Activity (AID 2283081).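 As to AC50: secreted MCP-1 protein quantified by ELISA in culture supernatant.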 To be noted: primary human HUVEC with PBMC; actives raise or lower the signal. The method, boiled down: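 Human endothelial–PBMC co-cultures were dosed with chemical, then LPS-driven MCP-1 levels were quantified by ELISA at 24 h. Activity in either direction was fitted versus DMSO negative control.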

Experiment [12] can be described thus: BSK_LPS_PGE2: BioMAP Diversity Plus: LPS Assay for Prostaglandin E2 (PGE2) Biomarker Activity (AID 2283082).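 As to AC50: secreted prostaglandin E2 measured by ELISA in LPS-stimulated co-culture.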 The note with it: primary human HUVEC with PBMC; actives raise or lower the signal. The method in brief: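 LPS-activated HUVEC/PBMC co-culture; cmpd dosed, 24 h; PGE2 by ELISA; bidirectional fit vs DMSO; SRB (0.1%, TCA-fixed, 560 nm) in parallel plates for overt cytotox.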

Read-out in experiment [13]: Macrophage colony-stimulating factor (MCSF), CSF1 (gene 1435)
Briefly: BSK_LPS_MCSF: BioMAP Diversity Plus: LPS Assay for Macrophage colony-stimulating factor (MCSF) Biomarker Activity (AID 2283083). The note with it: primary human HUVEC with PBMC; actives raise or lower the signal. The method in brief: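 ELISA readout of M-CSF after 24 h compound exposure in a human endothelial/PBMC co-culture. Activity, in either direction, is fitted relative to DMSO vehicle.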

Read-out in experiment [14]: Tissue Factor, F3 (gene 2152)
Briefly: BSK_LPS_TissueFactor: BioMAP Diversity Plus: LPS Assay for Tissue Factor Biomarker Activity (AID 2283084). To be noted: primary human HUVEC with PBMC; actives raise or lower the signal. The method in brief: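 ELISA signal for cell-surface Tissue Factor (CD142) was read 24 h after compound dosing of an LPS-stimulated human endothelial–PBMC primary co-culture. Gain or loss of signal was scored relative to DMSO.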

Read-out in experiment [15]: Tumor necrosis factor (Homo sapiens) (UniProt P01375)
Nature of the experiment: BSK_LPS_TNFa: BioMAP Diversity Plus: LPS Assay for Tumour Necrosis Factor alpha (TNFa) Biomarker Activity (AID 2283085). To be noted: primary human HUVEC with PBMC; actives raise or lower the signal. The method in brief:
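Read-out is ELISA of TNFa in primary human endothelial cell–PBMC co-cultures at 24 h after compound. Activity in either direction was fitted against DMSO.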

Read-out in experiment [16]: Vascular cell adhesion molecule 1 (VCAM1), VCAM1 (gene 7412)
Briefly: BSK_LPS_VCAM1: BioMAP Diversity Plus: LPS Assay for Vascular cell adhesion molecule 1 (VCAM1) Biomarker Activity (AID 2283086). To be noted: primary human HUVEC with PBMC; actives raise or lower the signal. The method in brief: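 HUVEC + PBMC co-culture, LPS system; compound 24 h; VCAM-1 by ELISA; bidirectional fit vs DMSO control; parallel SRB (0.1%, TCA-fixed, 560 nm) for cytotoxicity.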

Read-out in experiment [17]: CD38, CD38 (gene 952)
Briefly: BSK_SAg_CD38: BioMAP Diversity Plus: SAg Assay for CD38 Biomarker Activity (AID 2283087). The note with it: primary human HUVEC with PBMC; actives raise or lower the signal. The method, boiled down: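 Human HUVEC plus PBMC co-culture stimulated with superantigen; CD38 measured by ELISA 24 h after chemical dosing. Fluorescence read-out, bidirectional fit against DMSO; cytotoxicity tracked in parallel by SRB and Alamar Blue.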

Read-out in experiment [18]: CD40, CD40 (gene 958)
Briefly: BSK_SAg_CD40: BioMAP Diversity Plus: SAg Assay for CD40 Biomarker Activity (AID 2283088). The note with it: primary human HUVEC with PBMC; actives raise or lower the signal. The method in brief:
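Compounds were dosed onto a human primary endothelial–PBMC co-culture, and after 24 h CD40 was quantified by ELISA using a fluorescence signal. Activity in either direction was fitted relative to DMSO.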

Read-out in experiment [19]: CD69, CD69 (gene 969)
Nature of the experiment: BSK_SAg_CD69: BioMAP Diversity Plus: SAg Assay for CD69 Biomarker Activity (AID 2283089).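 As to AC50: cell surface CD69 protein quantified by ELISA with fluorescence detection.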 The note with it: primary human HUVEC with PBMC; actives raise or lower the signal. The method, boiled down:
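Endothelial/PBMC co-culture; chemical added; 24 h incubation; CD69 ELISA with fluorescence detection; bidirectional fit vs DMSO.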

Read-out in experiment [20]: Transforming growth factor beta 1 (TGFb1), TGFB1 (gene 7040)
Nature of the experiment: BSK_KF3CT_TGFb1: BioMAP Diversity Plus: KF3CT Assay for Transforming growth factor beta 1 (TGFb1) Biomarker Activity (AID 2283072). To be noted: primary human keratinocytes with fibroblasts; actives raise or lower the signal. The method, boiled down: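 Primary human skin cells (keratinocytes, foreskin fibroblasts) were co-cultured, exposed to test chemical and sampled at 24 h. TGF-b1 levels were measured by ELISA and fitted bidirectionally relative to DMSO.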

Tumor necrosis factor (Homo sapiens), sequence (P01375 whole entry, looked up): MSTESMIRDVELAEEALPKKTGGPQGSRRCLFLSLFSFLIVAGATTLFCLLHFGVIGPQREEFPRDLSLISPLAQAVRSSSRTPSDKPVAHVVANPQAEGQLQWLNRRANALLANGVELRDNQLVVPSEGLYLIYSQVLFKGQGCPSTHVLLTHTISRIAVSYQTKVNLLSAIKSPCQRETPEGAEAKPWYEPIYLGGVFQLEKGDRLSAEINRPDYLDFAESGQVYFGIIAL
E-selectin (Homo sapiens), sequence (P16581 whole entry, looked up): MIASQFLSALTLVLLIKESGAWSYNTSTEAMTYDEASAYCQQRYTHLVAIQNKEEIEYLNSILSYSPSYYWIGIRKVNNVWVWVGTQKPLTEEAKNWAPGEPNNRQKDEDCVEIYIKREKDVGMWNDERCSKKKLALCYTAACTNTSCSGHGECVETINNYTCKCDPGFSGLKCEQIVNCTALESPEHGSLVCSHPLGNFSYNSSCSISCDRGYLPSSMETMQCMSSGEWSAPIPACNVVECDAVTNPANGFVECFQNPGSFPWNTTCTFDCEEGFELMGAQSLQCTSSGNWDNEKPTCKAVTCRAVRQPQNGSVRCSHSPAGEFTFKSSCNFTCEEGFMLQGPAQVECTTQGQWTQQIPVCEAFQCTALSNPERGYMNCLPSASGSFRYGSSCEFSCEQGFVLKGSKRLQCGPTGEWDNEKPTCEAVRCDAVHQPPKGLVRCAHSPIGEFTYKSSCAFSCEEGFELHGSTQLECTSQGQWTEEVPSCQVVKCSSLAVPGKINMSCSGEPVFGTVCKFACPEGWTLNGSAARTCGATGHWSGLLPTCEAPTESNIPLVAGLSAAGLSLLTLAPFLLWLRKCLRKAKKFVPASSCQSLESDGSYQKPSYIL

As for `O=C(Cl)C(F)(F)C(F)(F)C(F)(F)C(F)(F)C(F)(F)C(F)(F)F`, the outcome in experiment [1], in [2], in experiment [3], in experiment [4], in experiment [5] and in [6] was inactive. Further, the outcome in experiment [7], in [8], in experiment [9], in [10], in experiment [11] and in experiment [12] was inactive. The outcome in [13], in experiment [14], in experiment [15], in experiment [16], in experiment [17] and in [18] was inactive. In addition, the result in [19] was inactive. The results for the AC50 in experiment [4] and in experiment [8] were 18.3 µM (active) and 50.3 µM (active), respectively.

For `O=C1c2c(O)ccc(Nc3ccc(CCO)cc3)c2C(=O)c2c([N+](=O)[O-])ccc(O)c21`, the result in experiment [1], in experiment [20], in experiment [3], in experiment [8], in experiment [10] and in [15] was inactive. Moreover, the AC50 in [2] is 0.54 µM (active); in experiment [4], 20 µM (active); in experiment [6], 8.34 µM (active); in experiment [7], 20 µM (active); in experiment [9], 3.97 µM (active); in [11], 20 µM (active). For the same molecule, the concentration at half-maximal activity (AC50) in experiment [12] is 29.4 µM (active); in experiment [13], 7.53 µM (active); in experiment [14], 3.97 µM (active); in [16] it was 20 µM (active); in [17], 20 µM (active); in [18], 25.9 µM (active). Further, in [19], the AC50 was 14.2 µM (active).

Turning to `O=S(=O)(O)CCC(F)(F)C(F)(F)C(F)(F)C(F)(F)C(F)(F)C(F)(F)C(F)(F)C(F)(F)F`, the AC50 in [1] was 7.84 µM (active); in experiment [10], 47.3 µM (active) and 44.8 µM (active); in experiment [12], 30 µM (active) and 40.9 µM (active); in experiment [13], 51.4 µM (active); in experiment [15], 47.1 µM (active); in [16], 5.95 µM (active). In addition, in experiment [17], the AC50 is 15.6 µM (active). For the same molecule, the result in [1], in [2], in experiment [3], in experiment [4], in [5] and in [6] was inactive. For the same molecule, the result in experiment [7], in experiment [8], in [9], in [11], in experiment [13] and in experiment [14] was inactive. Further, the outcome in experiment [15], in [16], in [17], in experiment [18] and in experiment [19] was inactive.

The AC50 is the concentration at which the activity in the assay is half-maximal.
